Shown are actives, neighbours in structure and some others; about 10% of the full set was active somewhere.
HP1b chromo inh – inhibitors of HP1-beta chromodomain binding to methylated histone tails; P83916; AID 540317; AlphaScreen HP1-beta / biotin-H3K9me3 peptide binding; Potency, µM (series often up to 114 µM), for inactives: at the highest dose activity change, negative = inhibition, usual class: inhibitors; 0.56% of 390,000 active; also: nearly all actives have a fitted effect of over 70% in size
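Compound inhibition of the preformed complex between 50 nM HP1-beta and 50 nM biotinylated H3K9me3 peptide was read by AlphaScreen. Buffer was PBS pH 7.4 with 0.01% Tween-20. Incubations ran 30 min at room temperature, with 10 ug/mL donor/acceptor beads.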
L3MBTL1 inh – inhibitors of human L3MBTL1; Potency, µM (doses to about 57.1 µM), for inactives: at the highest dose activity, negative = inhibition, actives largely listed as inhibitors; AID 485360; Q9Y468; 0.66% of 230,000 active; AlphaScreen L3MBTL1–H3K9me1 peptide binding; also: % is scaled to controls: 0 for no effect and ±100 for the full control effect; nearly all actives have a fitted effect of over 60% in size
Target sequence (Q9Y468 whole entry, looked up): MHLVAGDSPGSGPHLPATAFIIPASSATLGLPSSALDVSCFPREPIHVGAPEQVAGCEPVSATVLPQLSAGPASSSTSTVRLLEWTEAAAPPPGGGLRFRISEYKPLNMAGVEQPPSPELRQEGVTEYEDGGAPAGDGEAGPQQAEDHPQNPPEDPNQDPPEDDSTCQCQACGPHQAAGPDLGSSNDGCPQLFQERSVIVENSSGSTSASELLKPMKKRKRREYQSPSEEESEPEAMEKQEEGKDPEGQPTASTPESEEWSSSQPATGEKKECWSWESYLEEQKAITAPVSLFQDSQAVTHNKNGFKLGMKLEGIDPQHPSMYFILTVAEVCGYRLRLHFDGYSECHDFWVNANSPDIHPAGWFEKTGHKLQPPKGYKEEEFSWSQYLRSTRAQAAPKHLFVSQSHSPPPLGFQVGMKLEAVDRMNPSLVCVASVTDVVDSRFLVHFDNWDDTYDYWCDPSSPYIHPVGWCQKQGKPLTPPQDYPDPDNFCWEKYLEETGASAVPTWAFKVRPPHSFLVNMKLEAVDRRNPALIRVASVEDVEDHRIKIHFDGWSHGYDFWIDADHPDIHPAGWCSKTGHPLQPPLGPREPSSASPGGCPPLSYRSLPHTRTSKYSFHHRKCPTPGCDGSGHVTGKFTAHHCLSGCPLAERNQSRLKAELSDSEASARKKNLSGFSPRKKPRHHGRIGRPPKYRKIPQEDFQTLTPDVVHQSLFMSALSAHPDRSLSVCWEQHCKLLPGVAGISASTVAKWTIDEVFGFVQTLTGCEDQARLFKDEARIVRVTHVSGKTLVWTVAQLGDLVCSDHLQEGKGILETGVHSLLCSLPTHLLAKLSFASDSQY
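AlphaScreen proximity signal between nickel-chelate acceptor and streptavidin donor beads (final 10 ug/mL) reports binding of 50 nM L3MBTL1 to 75 nM biotin-H3 K9me1 peptide; complex incubated with compounds 30 min at room temperature; cefsulodin titration as control.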
GLS inhibitor – blocks human kidney-isoform glutaminase activity; O94925; GLS enzymatic activity, qHTS titration; Potency, µM (highest dose often 45.5 µM), inactives show at the highest dose activity change, negative = inhibition, actives largely listed as inhibitors; 0.21% of 410,000 active; AID 624170; also: % is scaled to controls: 0 for no effect and ±100 for the full control effect
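Read-out is an Amplex red fluorescence increase coupled through glutamate oxidase and HRP, measured before and after 30 min room-temperature incubation. hKGA is in 45 mM KH2PO4 (pH 8.2) with 0.02% Tween-20; glutamine added as 1mM solution.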
JMJD2A Tudor inh – JMJD2A Tudor domain (human) inhibition; 4.4% of 390,000 active; AlphaScreen JMJD2A-Tudor / H3K4me3 peptide binding; AID 504339; Potency, µM (titrated, usually from 114 µM), for the others: top-dose activity change, negative = inhibition, hits mostly inhibitors; O75164; also: % is scaled to controls: 0 for no effect and ±100 for the full control effect; nearly all actives have a fitted effect of over 50% in size
BAZ2B inh – inhibitors of human BAZ2B bromodomain; AlphaScreen BAZ2B-H3K14Ac peptide displacement; Q9UIF8; 4.4% of 360,000 active; Potency, µM (series often up to 114 µM), without a hit: at the top dose activity change, negative = inhibition, hits mostly inhibitors; AID 504333; also: % is scaled to controls: 0 for no effect and ±100 for the full control effect; nearly all actives have a fitted effect of over 60% in size
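In this displacement format the biotinylated H3(5-23) peptide acetylated at Lys14 serves as ligand at 50 nM, with BAZ2B at 50 nM in PBS pH 7.4 containing 0.01% Tween-20. Donor and acceptor beads are 10 ug/mL final.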
G9a inh – G9a (human) methyltransferase inhibition | G9a H3K9 monomethylation, AlphaScreen, 2 h | Potency, µM (highest dose often 102 µM), inactives show top-dose activity, negative = inhibition, actives largely listed as inhibitors | Q96KQ7 | 8.8% of 350,000 active; also: % is scaled to controls: 0 for no effect and ±100 for the full control effect; nearly all actives have a fitted effect of over 75% in size
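Signal arises when biotinylated H3K9 peptide, once monomethylated, bridges streptavidin donor and antibody-captured acceptor beads. Enzyme at 20 nM was preincubated 15 min with test compounds; peptide 500 nM and SAM 20 uM then reacted for 2 h.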
* marks the source's active call; other numbers are inactive results; ? = inconclusive; nt = not tested or not shown; [ ] = another dose, or the depositor's remark. Calls follow the shape of the dose curve; as a rule, active = well fitted curve in the direction sought with a large enough effect; inconclusive = small, poorly fitted or top-dose-only effect, or another doubt; inactive = no such curve, though single readings can be large; an effect the other way counts as inactive or inconclusive. Potency is read from the fitted curve at half-maximal effect.

SMILES | HP1b chromo inh | L3MBTL1 inh | GLS inhibitor | JMJD2A Tudor inh | BAZ2B inh | G9a inh
Cc1ccc(N2C(=O)C(CN3CCCC3)C2c2ccccc2)cc1 (stereo not given) | -12% | ? | -1% | -30% | -25% | -35%
CCOC(=O)c1sc(=S)n(-c2ccccc2OC)c1N | ? | -7% | -11% | ? | ? | ?
COc1ccccc1NC(=O)CN1CCCN(S(=O)(=O)c2ccc(Br)cc2)CC1 | 12% | nt | 1% | -19% | -20% | -5%[59 µM]
NC(=S)N/N=C/c1coc2c(ccc3ccccc32)c1=O | 44% | -3% | -5% | -21% | -10% | 21%[59 µM]
COc1ccc(CCn2c(=N)c(C(=O)N3CCN(C)CC3)cc3c(=O)n4ccccc4nc32)cc1 | 7% | -1% | 2% | -23% | -9% | 40µM*
O=C(O)c1ccccc1C(=O)N1N=C2/C(=C/c3cccc([N+](=O)[O-])c3)CCCC2C1c1cccc([N+](=O)[O-])c1 (stereo not given) | -5% | -4% | -9% | ? | 45µM* | 50µM*
CCOc1c(O)ccc(/C=C2\SC(=S)NC2=O)c1[N+](=O)[O-] | ? | ? | 35% | ? | 40µM* | 14µM*
S=C(c1ccc(-c2cc(Cl)ccc2Cl)o1)N1CCCCC1 | ? | -3% | 13% | ? | 28µM* | ?
CCC(C(=O)NC1CCC(C)CC1)n1nc(C)c2sc3ccccc3c2c1=O (stereo not given) | 30% | nt | 1% | 6% | 0% | -27%[59 µM]
Cc1ccsc1/C=N/n1c(-c2ccncc2)n[nH]c1=S | -17% | 0% | -3% | 3.2µM* | -35% | 1.1µM*
S=C(NCCN1CCOCC1)Nc1ccc(-c2nc3ccccc3[nH]2)cc1 | 8% | -6% | 25% | -18% | -26% | 45µM*
CC(=O)Nc1cccc(-c2nnc(SCC(=O)c3cc([N+](=O)[O-])ccc3Cl)o2)c1 | 13% | nt | 5% | -13% | ? | -38%[59 µM]
CCC(C)(C)c1ccc2c(c1)C(=O)c1ccccc1C2=O | ? | -23% | 0% | 32µM* | 32µM* | ?
Cc1ccc(NC(=O)CN2C(=O)S/C(=C\c3ccc(-c4cccc(C(=O)O)c4C)o3)C2=O)cc1 | nt | nt | nt | nt | 25µM* | 11µM*
COc1ccccc1C(CNc1ncccc1[N+](=O)[O-])N(C)C (stereo not given) | -8% | nt | 9% | -22% | -13% | ?
O=C(NNS(=O)(=O)c1ccc(Br)cc1)c1csnn1 | -4% | 8% | 27% | ? | -6% | 50µM*
O=c1c2cc(NC(=S)NCCN3CCCCCC3)ccc2nc2n1CCCCC2 | 6% | -5% | -16% | -32% | -21% | ?
Cc1[nH]n(-c2ccccc2)c(=O)c1N=Nc1ccccc1 | ? | -25% | -1% | 11µM* | 2.5µM* | 3.5µM*
CCCCCCCCSc1nnc2[nH]c(=O)cc(N)n12 | -17% | nt | -4% | 11µM* | -19% | -9%
O=C(/C=C/c1ccco1)Nc1nc(-c2ccccc2)cs1 | -1% | -8% | 0% | -11% | ? | ?
COc1cc(/C=C/C(=O)c2ccc(NS(=O)(=O)c3ccc(C)cc3)cc2)ccc1OC(F)F | 0% | -8% | 4% | -26% | -7% | -7%[59 µM]
Cc1ccccc1OC(=O)n1c(=S)oc2cc(Cl)ccc21 | -3% | nt | 11% | 35µM* | 12% | 1.1µM*
Cc1ccc(C)c(N2CCN(C(=O)Cn3c(C)c4cnn(-c5ccccc5)c(=O)c4c3C)CC2)c1 | -2% | nt | 7% | ? | ? | -46%[59 µM]
Nc1ccc(C(=O)c2ccc3c(c2)OCCO3)cc1N | -1% | nt | ? | -33% | nt | nt
N=C1C(c2ccccc2)=C(O)CN1c1cccc(S(N)(=O)=O)c1 | 22% | 2% | 0% | -12% | -5% | 19%[59 µM]
SMILES | HP1b chromo inh | L3MBTL1 inh | GLS inhibitor | JMJD2A Tudor inh | BAZ2B inh | G9a inh
Cc1ccc(C)c(CSc2nc3c([nH]c4ccccc43)c(=O)n2C)c1 | 23%[57 µM] | nt | -5% | -3% | 0% | 0%[59 µM]
COc1ccc(C(=O)C2CCCN(Cc3c(F)ccc(F)c3F)C2)c(OC)c1 (stereo not given) | 36% | 0% | 8% | -5% | 5% | -4%
CC(C)NC(=S)Nc1c(N)[nH]c(=O)[nH]c1=O | 26% | 4% | 27% | -5% | -1% | 56µM*
COc1ccc(CCNC(=O)C2CC2)cc1OC | 14% | -1% | 2% | 1% | nt | ?
CCOc1ccc(C(=O)N(Cc2ccc(C(C)C)cc2)Cc2ccco2)cc1 | 55% | nt | 0% | 4% | 23% | 6%[59 µM]
CCN(CC)CCN(C(=O)CCS(=O)(=O)c1ccccc1)c1nc2cc(OC)c(OC)cc2s1 | 36% | nt | 15% | -9% | -19% | 18µM*
CCC(=O)NC1=C(NC(C)c2ccccc2)C(=O)c2ccccc2C1=O (stereo not given) | 1% | nt | 1% | -29% | ? | ?
N#C/C(=C\c1ccc(-c2ccc([N+](=O)[O-])cc2Br)o1)C(=O)N1CCN(c2ccccc2)CC1 | -16% | -16% | 16% | ? | ? | 4µM*
c1ccc2c(C[C@@H]3CNCCN3CC3CCCCC3)cccc2c1 | -2% | -7% | 15% | ? | 40µM* | 16%[2.33 µM]
CSc1ccc(CCNC(=O)CCCn2c(=O)c3cccn3c3ccccc32)cc1 | -1% | nt | 3% | ? | -31% | 14µM*
COC(=O)C(=N/Nc1ccccc1C(=O)OC)/C(C)=N/O | 13% | nt | 2% | 3% | -15% | 50µM*

Screening results: PubChem BioAssay, National Center for Advancing Translational Sciences (NCATS)
